We go through 40 compounds from PubChem BioAssay (Tox21).

“And” between values parts separate entries of the source, which are not always exact repeats. Equal entries are not always repeated. Records with an inconclusive call do not appear. Where a call stands in place of a potency, no number is given. Values without a mark were called inactive. The source made the active and inactive calls. Calls follow the shape of the dose curve; as a rule, active = well fitted inhibition curve with a large enough effect in the signal ratio in the repeat runs (not every such curve was filed as active); inconclusive = weak or mixed curves, or effect the other way; inactive = no such curve, though single readings can be large or run the other way; the % refers to the signal ratio.
Potency is read from the fitted curve at half-maximal effect.

Chain of Glucocorticoid receptor (Homo sapiens) (P04150 whole entry, looked up): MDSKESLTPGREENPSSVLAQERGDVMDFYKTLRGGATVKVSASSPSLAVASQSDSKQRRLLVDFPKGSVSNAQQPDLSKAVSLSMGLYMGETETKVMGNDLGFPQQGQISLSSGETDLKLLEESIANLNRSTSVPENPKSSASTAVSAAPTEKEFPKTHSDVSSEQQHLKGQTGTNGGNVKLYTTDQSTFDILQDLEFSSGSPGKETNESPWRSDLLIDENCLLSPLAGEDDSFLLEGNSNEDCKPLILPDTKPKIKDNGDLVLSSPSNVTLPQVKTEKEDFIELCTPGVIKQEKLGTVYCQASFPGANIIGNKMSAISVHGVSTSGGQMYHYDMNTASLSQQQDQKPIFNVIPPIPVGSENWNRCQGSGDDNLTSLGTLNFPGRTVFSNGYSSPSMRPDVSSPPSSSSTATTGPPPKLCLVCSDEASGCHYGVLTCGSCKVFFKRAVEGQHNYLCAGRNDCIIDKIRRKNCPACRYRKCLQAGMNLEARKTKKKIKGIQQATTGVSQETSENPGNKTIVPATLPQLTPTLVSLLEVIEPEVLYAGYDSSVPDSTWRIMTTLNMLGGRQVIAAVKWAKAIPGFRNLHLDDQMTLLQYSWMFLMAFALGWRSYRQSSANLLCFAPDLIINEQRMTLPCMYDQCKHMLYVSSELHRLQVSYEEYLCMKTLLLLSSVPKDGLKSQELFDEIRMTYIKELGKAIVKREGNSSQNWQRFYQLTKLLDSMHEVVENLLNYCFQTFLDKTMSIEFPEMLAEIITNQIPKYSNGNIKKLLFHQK

In the test the target is Glucocorticoid receptor (Homo sapiens) (UniProt P04150). The test can be described thus: qHTS assay to identify small molecule antagonists of the glucocorticoid receptor (GR) signaling pathway (AID 720692). The note with it: GR-bla HeLa, beta-lactamase FRET ratio, dexamethasone-stimulated, 18 h; series mostly up to 58.5 µM; activity change, negative = inhibition: at the top concentration. From the text:
U.S. Tox21 Program National Center for Advancing Translational Sciences [NCATS] NIH Chemical Genomics Center [NCGC] U.S. Environmental Protection Agency [EPA] National Institutes of Environmental Health Sciences [NIEHS] National Toxicology Program [NTP] U.S. Food and Drug Administration [FDA] Tox21 Assay Overview: The Glucocorticoid receptor (GR) is one of the members of the nuclear receptor family of ligand-dependent transcription factors. GR plays a critical role in carbohydrate, protein and lipid metabolisms and programmed cell death. CellSensor GR-bla HeLa cell line (Invitrogen) contains a beta-lactamase reporter gene under the control of the glucocorticoid response element stably integrated into HeLa cells, a cervical cancer cell line that expresses glucocorticoid receptor. The activation of the reporter gene under culture conditions can be detected by fluorescence intensity. This cell line has been used to screen the Tox21 10K compound library and to identify the compounds that inhibit the GR signaling.
Tox21 Assay Protocol Summary: The GR-bla HeLa cells were dispensed at 1500 cells/5 ul/well in 1536-well black wall/clear bottom plates using a Multidrop Combi (ThermoFisher Scientific, Waltham, MA) dispenser. After the assay plates were incubated at a 37 C/5% CO2 incubator for 4 hours, 23 nL of compounds dissolved in DMSO, positive controls or DMSO only was transferred to the assay plate by a pintool station (Kalypsys, San Diego, CA), followed by addition of 1 uL of dexamethasone (5 nM, final concentration in the well). The plates were incubated at 37 C for 18 hours. After 1 uL of LiveBLAzerTM B/G FRET substrate was added using a Flying Reagent Dispenser (Aurora Discovery, San Diego, CA), the plates were incubated at room temperature for 2 hours, and fluorescence intensity was measured by an Envision plate reader (PerkinElmer, Shelton, CT).
Regarding `CC(C)(C)c1cc(Cc2cc(C(C)(C)C)c(O)c(C(C)(C)C)c2)cc(C(C)(C)C)c1O`, the “activity change, negative = inhibition” value is -26.6%.

For `CSc1ccc(Cl)cc1`, the Potency entry is “inactive”.

With `C=Cc1ccc(C)cc1`, the Potency entry was “inactive”.

As for `CCO[Si](CCCN)(OCC)OCC`, the “activity change, negative = inhibition” value was 8%.

Regarding `COc1cc(OC)c(C(=O)CCCN2CCCC2)c(OC)c1`, the “activity change, negative = inhibition” value was 10.7% [at 27 µM].

Take `O=C(O)c1ccccc1C(=O)O`: the Potency entry was “inactive”.

With `O=C(O)c1ccc(C(=O)O)c(C(=O)O)c1`, the Potency result is “inactive”.

On to `COCCOC(=O)c1ccccc1C(=O)OCCOC`, for which the “activity change, negative = inhibition” value is 2.29%.

Consider `CC(O)CC(C)(C)O` (stereo not given), for which the Potency entry was “inactive”.

On to `CN(C)c1ccc(O)c2c1C[C@H]1C[C@H]3[C@H](N(C)C)C(=O)C(C(N)=O)=C(O)[C@@]3(O)C(=O)C1=C2O`, for which the Potency entry is “inactive”.

As for `CNC(=S)N(C)C`, the Potency result is “inactive”.

Turning to `CC(C)CC(=O)CC(C)CC(C)C` (stereo not given), the Potency entry is “inactive”.

Regarding `CCO[Si](CCC#N)(OCC)OCC`, the “activity change, negative = inhibition” value is 9.37% [at 78.9 µM].

As for `CCCCCCC=O`, the “activity change, negative = inhibition” value was -23.9%.

Take `O=S(=O)(O)c1ccc(N=Nc2c(O)ccc3cc(S(=O)(=O)O)ccc23)cc1`: the “activity change, negative = inhibition” value was -3.52% [at 78.9 µM].

Consider `CCCCCCCCCCO`, for which the Potency entry is “inactive”.

Take `CCCCOC(=O)c1ccc(N)cc1`: the “activity change, negative = inhibition” value is 12.3%.

For `CC(=O)OC1CC(C)OC(C)O1` (stereo not given), the Potency result was “inactive”.

In the case of `O=C(OCC1CCC2OC2C1)C1CCC2OC2C1` (stereo not given), the Potency entry was “inactive”.

`CCOC(=O)c1ccc(N)cc1`: the “activity change, negative = inhibition” value is 2.02%.

Regarding `OCc1ccccc1`, the Potency entry is “inactive”.

As for `CCCCCCCCCCCCCCCCO`, the Potency entry was “inactive”.

As for `Cc1ccc(C(C)C)c(O)c1`, the “activity change, negative = inhibition” value was -2.46%.

On to `CC(=O)OCc1ccccc1`, for which the Potency entry was “inactive”.

On to `COCCCN`, for which the Potency entry was “inactive”.

Take `O=c1[nH]cnc2[nH]ncc12`: the Potency entry was “inactive”.

Regarding `CC(CCO)CC(C)(C)C` (stereo not given), the Potency entry is “inactive”.

`CC(C)(Oc1ccc(CCNC(=O)c2ccc(Cl)cc2)cc1)C(=O)O`: the “activity change, negative = inhibition” value is 12.9% [at 27 µM].

For the compound `C=C(C)CNCC`, the Potency entry is “inactive”.

Regarding `O=C1CCCC1`, the “activity change, negative = inhibition” value is -1.48% [at 78.9 µM].

Regarding `COC(=O)c1cccnc1`, the Potency result is “inactive”.

As for `COC(=O)CCCC(=O)OC`, the “activity change, negative = inhibition” value is 0.0709%.

Take `O=S(=O)(O)c1ccccc1`: the Potency entry was “inactive”.

As for `C[C@]12CC[C@@H]3c4ccc(O)cc4CC[C@H]3[C@@H]1C[C@@H](O)[C@@H]2O`, the Potency is 12 µM (active) and 38.9 µM (active).

Turning to `C=C(C)[C@H]1CC=C(C)C(=O)C1`, the Potency result is “inactive”.

`CC(C)c1cccc(C(C)C)c1`: the “activity change, negative = inhibition” value was 0.133% [at 78.9 µM].

For `Cc1ccc2ncccc2c1`, the Potency result was “inactive”.

With `CCOC(=O)n1ccn(C)c1=S`, the Potency result is “inactive”.

For `C=CCCCCCCCCC(=O)O`, the Potency entry is “inactive”.

`CC(=O)OCCOC(C)=O`: the “activity change, negative = inhibition” value is 0.0709%.
